From PubChem BioAssay AID449762 (Southern Research Specialized Biocontainment Screening …, 2010) come the findings set out here.

The campaign covered roughly 330,000 compounds. About 1,900 (0.58%) were called active. Another 4% or so got no clear call; they are omitted. Cut-off read from the data, not from the text of the source: inconclusive = inhibition above about 70% without an active follow-up result; inactive = below that. Not all results are given here. Measured potencies and affinities stand elsewhere.

A short description of the assay: M. tuberculosis growth inhibition, HTS (AID 449762).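 Note: bacterial growth assessed after seven days of incubation.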 The note with it: M. tuberculosis H37Rv growth inhibition, 7H9 media; at 25 µM; active compounds read high.
Turning to `CCOC(=O)c1sc(NC(=O)c2cc(-c3ccc(C)cc3)nc3ccccc23)c(C#N)c1C`, the inhibition was 1.87% (inactive). The same measure for `COc1cccc(NS(=O)(=O)c2c(C)n(C)c(=O)n(C)c2=O)c1`: -4.03% (inactive); for `Cc1ccc(C)c(N2CCN(S(=O)(=O)c3ccc(-c4cc(C)no4)s3)CC2)c1`: 6.24% (inactive). In the case of `Cc1nn(-c2ccc([N+](=O)[O-])cc2)c2c1C(c1cccc(Br)c1)N1C(=N2)C(=O)Nc2ccccc21` (stereo unspecified), the inhibition was 15.9% (inactive).

As to `Cc1nn(-c2ccc([N+](=O)[O-])cc2)c2c1C(c1ccc(OC(F)F)cc1)N1C(=N2)C(=O)Nc2ccccc21` (stereo unspecified), the inhibition was 65.4% (inactive). Turning to `Cc1cc(C(=O)NCC(=O)OCC(=O)Nc2ccc(OC(F)F)cc2)ccc1[N+](=O)[O-]`, the inhibition is -2.28% (inactive). Next, `CC(C)NC(=O)[C@@H]1CSC2c3ccccc3C(=O)N21` (stereo partly specified): -1.97% (inactive); `O=C(C[C@@H]1C/C=C\CCCC(=O)OC[C@@H]2CCCN2C1=O)N[C@H](CO)Cc1ccccc1`: 7.5% (inactive); `Cc1cc(SCC(=O)NCCN2C(=O)CSC2=O)nc2c(C)cccc12`: 4.1% (inactive). Turning to `Cc1cccc(NC(=O)c2cc3c(s2)-c2c(C)cccc2OC3)n1`, the inhibition was 0.14% (inactive). As for `Cc1cccc2c1-c1sc(C(=O)Nc3cccc([N+](=O)[O-])c3C)cc1CO2`, the inhibition was -9.42% (inactive). For the compound `Cc1cccc(OCCCC(=O)Nc2nccs2)c1C`, the inhibition is 8.02% (inactive). Turning to `O=C(c1sccc1-c1ccccc1)N1CCN(S(=O)(=O)c2ccccc2)CC1`, the inhibition was -22.5% (inactive). The same measure for `COCCNc1nc(SCC(=O)N2CCN(c3ccccc3OC)CC2)nc2ccccc12`: -10.5% (inactive); for `[O-][n+]1c2ccccc2c2n1CCN=C2c1ccc(Cl)cc1`: 0.84% (inactive).

`COc1ccc2c3n([n+]([O-])c2c1)CCN=C3c1ccc(C)cc1`: the inhibition was 17% (inactive). The same measure for `O=C(O)c1ccc(Cn2ccc3ccccc32)o1`: 2% (inactive); for `CCOc1ccccc1NC(=O)CSC1=C(C#N)C(c2ccco2)C(C(=O)Nc2nc3ccccc3s2)=C(C)N1` (stereo unspecified): 49.6% (inactive). As for `CC(=O)C1=C(C)NC(SCC(=O)c2ccc(Cl)cc2)=C(C#N)C1c1ccco1` (stereo unspecified), the inhibition was 2.1% (inactive). The same measure for `CC(=O)C1=C(C)NC(SCC(N)=O)=C(C#N)C1c1ccco1` (stereo unspecified): -6.56% (inactive); for `CC1=C(C(=O)Nc2ccccc2)C(c2ccco2)C(C#N)=C(SCC(=O)Nc2cccc(C)c2C)N1` (stereo unspecified): -1.31% (inactive). Consider `CCOc1ccccc1CN1CCN(CC2CC2)CC1CCO` (stereo unspecified), for which the inhibition was -1.16% (inactive). `COCCCNC(=O)CC(NCCCOC)C(=O)O` (stereo unspecified): the inhibition is 0.77% (inactive). For the compound `COC(=O)c1ccc(NS(=O)(=O)N(C)C)cc1`, the inhibition is -1.07% (inactive). Next, `Cc1ccc(C(=O)N(CCC2=CCCCC2)c2c(N)n(Cc3ccccc3)c(=O)[nH]c2=O)o1`: 6.47% (inactive).

Consider `Nc1c(N(CCC2=CCCCC2)C(=O)c2ccco2)c(=O)[nH]c(=O)n1Cc1ccccc1`, for which the inhibition is 9.03% (inactive). For `CS(=O)(=O)c1ccc(Cl)c(NC(=O)COC(=O)CCN=C2NS(=O)(=O)c3ccccc32)c1`, the inhibition was -3.06% (inactive).

For `O=C(CCl)NN1C(=O)NC(c2ccccc2)(c2ccccc2)C1=O`, the inhibition was 2.88% (inactive).

Regarding `Cc1ccc(S(=O)(=O)NCC(=O)OCc2cc(=O)oc3cc(C)ccc23)cc1`, the inhibition is -1.73% (inactive). As to `O=C(NC(=S)Nc1ccc2[nH]c(=O)[nH]c2c1)c1ccccc1F`, the inhibition is -4.55% (inactive). Next, `Clc1ccc2c(c1)C(OC1CN3CCC1CC3)c1ccccc1CS2` (stereo unspecified): 9.17% (inactive); `Brc1ccc2c(c1)C(C1=NCCN1)c1ccccc1CS2` (stereo unspecified): 0.75% (inactive).

With `CN(C)/N=C/c1c(O)ccc2ccccc12`, the inhibition is 27.8% (inactive). Take `NC(=S)N/N=C/c1c(O)ccc2ccccc12`: the inhibition was -0.33% (inactive).

Turning to `CCCN(CCC)C(=O)c1ccc2nc(-c3ccc(OC)c(OC)c3)c(-c3ccc(OC)c(OC)c3)nc2c1`, the inhibition is -2.59% (inactive).

In the case of `CC1CCCN(C(=O)Cc2cccc3ccccc23)C1` (stereo unspecified), the inhibition was 7.05% (inactive). For the compound `CCN(c1ccccc1)S(=O)(=O)c1cccc(C(=O)Nc2ccc(C)cn2)c1`, the inhibition is -11.7% (inactive). Turning to `COc1cccc(-c2cccc(NC(=O)C3CCN(C4CCOCC4)CC3)c2)c1`, the inhibition is 6.63% (inactive). The same measure for `Cc1ccc(/C=N/N2C(=O)C3C(C2=O)C2C=CC3C23CC3)o1` (stereo unspecified): -4.61% (inactive). `O=C1C2C(C(=O)N1/N=C/c1ccc(N3CCCCC3)o1)C1C=CC2C12CC2` (stereo unspecified): the inhibition is 6.38% (inactive).

For `CC(C)(C)n1nnnc1C(c1ccc(Cl)cc1)N1CCCc2ccccc21` (stereo unspecified), the inhibition was -4.81% (inactive). Next, `N#C/C(=N\Nc1ccc(Cl)cc1)C(N)=S`: 59.5% (inactive); `N#C/C(=N\Nc1ccccc1)C(N)=S`: 2.54% (inactive).

As to `Cn1c(NN=O)nc2ccccc21`, the inhibition was 0.37% (inactive). On to `Cc1ccc(C)c(N=Nc2nc3ccccc3n2C)c1`, for which the inhibition is -4.4% (inactive). For `CCCCCc1ccc(-c2cn(CN3C(=O)c4ccccc4C3=O)nn2)cc1`, the inhibition was -0.74% (inactive).

With `COC(=O)c1cc(COC(=O)c2ccc3ccccc3n2)oc1C`, the inhibition was 5.66% (inactive).

On to `O=C(Cc1ccc([N+](=O)[O-])cc1)Nc1ccc(Cl)cc1`, for which the inhibition was -3.64% (inactive). Consider `CCc1cccc(NC(=O)Cc2ccc([N+](=O)[O-])cc2)c1`, for which the inhibition is -1.32% (inactive). `Fc1ccc(CSc2ccc3nnc(-c4cccnc4)n3n2)cc1`: the inhibition is -5.63% (inactive). The same measure for `Cn1c(-c2ccc(=O)[nH]c2)nc2ccccc21`: -2.91% (inactive).

Take `COC(=O)CC(NC(=O)c1ccco1)c1cccc2ccccc12` (stereo unspecified): the inhibition is -11% (inactive). `C[C@]12CC[C@@H]3c4ccc(O)cc4CC[C@H]3[C@@H]1CC[C@@H]2OC(=O)CCC(=O)O`: the inhibition is 5.59% (inactive).

As for `CC(=O)O[C@H]1CC[C@H]2[C@@H]3CCc4cc(O)ccc4[C@H]3CC[C@]12C`, the inhibition was 3.79% (inactive). The same measure for `COc1ccc(/C=N/NC(=O)c2nonc2C)cc1`: 5.08% (inactive); for `COc1ccc(CCNC(=O)CSc2nn(-c3ccccc3)c(=S)s2)cc1`: -1.49% (inactive); for `COc1ccc(C(=O)N(Cc2ccco2)C(C(=O)NC2CCCC2)c2ccc(O)cc2)cc1OC` (stereo unspecified): -4.43% (inactive). Turning to `O=C(NC1CCCCC1)C(c1ccc2ncccc2c1)N(Cc1ccc2c(c1)OCO2)C(=O)c1cccs1` (stereo unspecified), the inhibition was 7% (inactive). `COc1cc(C(=O)Nc2ccc3nc4n(c(=O)c3c2)CCCC4)ccc1Br`: the inhibition was 0.83% (inactive). Regarding `O=[N+]([O-])c1ccc(N2CCN(Cc3ccccc3)CC2)s1`, the inhibition was 62.1% (inactive). Turning to `O=[N+]([O-])c1ccc(CN2CCCCCC2)s1`, the inhibition was -2.04% (inactive). For the compound `CC(=O)N(CC1CCCO1)c1nnc(-c2cnccn2)s1` (stereo unspecified), the inhibition is -7.32% (inactive).

For `CCOC(=O)C[N+](C)(C)CCOC1CC2CCC1(C)C2(C)C` (stereo unspecified), the inhibition was 0.01% (inactive).

With `CCCOC(=O)C[N+](C)(C)CCOC1CC2CCC1(C)C2(C)C` (stereo unspecified), the inhibition is -2.27% (inactive). On to `CCN(CC)c1ccc(C=NCCNS(=O)(=O)c2ccc(C)cc2)cc1`, for which the inhibition was -5.21% (inactive). As to `CCOc1cc(/C=N/Nc2nc3ccccc3[nH]2)cc(Br)c1OCC(=O)N(C)C`, the inhibition is 54.1% (inactive). Take `CCOc1cc(/C=C2\COc3ccccc3C2=O)ccc1OCC(=O)N(C)C`: the inhibition is 36.2% (inactive). The same measure for `Nn1c(SCC(=O)Nc2ccccc2)nnc1C1CCCCC1`: -4.13% (inactive); for `CCO[C@H]1OC(C(=O)NC2CC2)=C[C@@H](c2csc3ccccc23)[C@@H]1CCCO`: 2.79% (inactive). Regarding `O=C(CC1C(=O)NCCN1Cc1c(F)cccc1Cl)NC1CCCC1` (stereo unspecified), the inhibition was -8.1% (inactive). The same measure for `O=[N+]([O-])c1cc(Cl)ccc1N1CCN(c2cccc(C(F)(F)F)c2)CC1`: 12% (inactive); for `CN(C)CCCN(C(=O)c1ccc(S(=O)(=O)N2CCc3ccccc32)cc1)c1nc2ccc(F)cc2s1`: 2.5% (inactive). Regarding `CN(C)CCCN(C(=O)c1ccc(S(=O)(=O)N2CCc3ccccc32)cc1)c1nc2ccc(Cl)cc2s1`, the inhibition is 6.05% (inactive). As to `COc1ccccc1NC(=S)N(Cc1ccc(C(=O)O)cc1)Cc1ccc(OC)c(OC)c1`, the inhibition was 1.31% (inactive). For `O=C(NCc1n[nH]c(=S)n1-c1ccc(F)cc1)c1ccc(S(=O)(=O)N2CCCCC2)cc1`, the inhibition was 0.39% (inactive). Turning to `Cc1ccc(CNC(=O)c2ccc(Cn3cc(-c4ccc(C)cc4)nc3-c3ccncc3)cc2)cc1`, the inhibition was 8.49% (inactive). Next, `CCCNC(=O)c1ccc(Cn2cc(-c3ccc(OC)cc3)nc2C(C)N)cc1` (stereo unspecified): -9.06% (inactive); `O=C(NCCc1ccccc1Cl)C1CCC(=O)N(C2CCCCCC2)C1` (stereo unspecified): 4.37% (inactive).

In the case of `COc1cc(OC)cc(C(=O)NCCSC2CCCCC2)c1`, the inhibition was 1.7% (inactive). `C=CCc1ccccc1OCC(O)CN1CCN(c2ccc(C)cc2)CC1` (stereo unspecified): the inhibition is 8.24% (inactive). For the compound `O=C(c1cc2ccccc2[nH]1)N(Cc1cccnc1)CC1CCCN(C2CCCCC2)C1` (stereo unspecified), the inhibition is 58% (inactive). `COC(=O)c1ccccc1C(=O)N(Cc1cccnc1)CC1CCCN(C2CCCCC2)C1` (stereo unspecified): the inhibition is 2.83% (inactive).

In the case of `CCN(C(=O)c1ccccc1F)c1nc(-c2ccc(OC)cc2)cs1`, the inhibition was 5.39% (inactive). Regarding `CCOC(=O)CCc1c(C)c2ccc(OCC(=O)OC(C)C)cc2oc1=O`, the inhibition was 26.9% (inactive). As to `CCc1c(C)c2ccc(OCC(N)=O)cc2oc1=O`, the inhibition was 4.28% (inactive). For `COCCCNc1nc2cc(OC)c(OC)cc2c2nc(-c3ccccc3)nn12`, the inhibition was 13% (inactive). Turning to `CCN(CC)CCCNc1nc2ccccc2c2nc(-c3ccncc3)nn12`, the inhibition is -0.63% (inactive). Regarding `CCCCCCCCCCCC(=O)N1CC(=O)NC(=O)C1`, the inhibition was -0.85% (inactive). `CC(C)CCN1CC(=O)N2[C@@H](Cc3c([nH]c4ccccc34)C2(C)C)C1=O`: the inhibition was 1.66% (inactive).

Regarding `c1ccc(Oc2nc(-c3cccnc3)nc3ccccc23)cc1`, the inhibition is 13.2% (inactive). Consider `Cc1ccc(Oc2nc(-c3cccnc3)nc3ccccc23)c([N+](=O)[O-])n1`, for which the inhibition was 3.26% (inactive).

For orientation: inhibition means the change of the read-out against control, counted positive when it falls.
